This is part of a sample that, as a whole, favours compounds with a hit. Of some 83,000 tested, about 20% had one in any assay.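 Compound tested at a single concentration for 48 hours in 96-well plates; a percent growth value below 10 was scored as active.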 Calls of active or inactive are those of the source.
What was measured:
Assay in all cases: NCI-60 one-dose screen, 48 h (100 = growth as untreated, 0 = no growth, -100 = all killed)
Details in all cases: 10 µM unless noted
[1] = system: HCT-15 colon
[2] = system: HT29 colon
[3] = system: SNB-75 CNS
[4] = system: SNB-19 CNS
[5] = system: U251 CNS
[6] = system: PC-3 prostate
[7] = system: SK-MEL-5 melanoma
[8] = system: UACC-62 melanoma
[9] = system: LOX IMVI melanoma
[10] = system: SK-MEL-28 melanoma
[11] = system: SK-MEL-2 melanoma
[12] = system: EKVX NSCLC
[13] = system: SN12C renal
[14] = system: UO-31 renal
[15] = system: TK-10 renal
[16] = system: ACHN renal
[17] = system: CAKI-1 renal
[18] = system: A498 renal
[19] = system: CCRF-CEM leukemia
[20] = system: MOLT-4 leukemia

Measured: growth

COc1ccc(-c2cc(-c3ccc(OC)c(OC)c3)nc(SCCCCCC(=O)NO)n2)cc1
inactive: [1] 96.5% | [2] 31.3% | [3] 46.2% | [4] 65.8% | [5] 38.3% | [6] 64.5% | [7] 31.9% | [8] 24% | [9] 56.9% | [10] 35.5% | [11] 52.5% | [12] 62.5% | [13] 77% | [14] 68.6% | [15] 44.9% | [16] 81.3% | [17] 53.7% | [18] 66.7% | [19] 22.7% | [20] 14%

COc1ccc(C(=O)CSc2nnc(-c3cc(-c4ccccc4)nc4ccccc34)o2)cc1
inactive: [1] 103% | [2] 113% | [3] 102% | [4] 94.3% | [5] 103% | [6] 105% | [7] 105% | [8] 98% | [9] 101% | [10] 109% | [11] 129% | [12] 109% | [13] 97.3% | [14] 96% | [15] 116% | [16] 108% | [17] 95.7% | [18] 100% | [19] 112% | [20] 120%

C[n+]1c(-c2ccccc2)c2cc(N)ccc2c2ccccc21
active: [3] -0.792% | [4] -2.68% | [7] 0.275% | [8] 0.188% | [13] 4.79%
inactive: [1] 101% | [2] 31.5% | [5] 11.6% | [6] 58.4% | [9] 40.2% | [10] 10.4% | [11] 19.6% | [12] 26.6% | [14] 89.9% | [15] 90.4% | [16] 95.7% | [17] 110% | [18] 126% | [19] 50.9% | [20] 33.5%

Nc1nc(SCc2cccc([N+](=O)[O-])c2)c2[nH]cnc2n1
inactive: [1] 95.1% | [2] 98.4% | [3] 89.5% | [4] 91.7% | [5] 95% | [6] 92.3% | [7] 98% | [8] 91.3% | [9] 77.9% | [10] 106% | [11] 96% | [12] 90.9% | [13] 94.9% | [14] 64.7% | [15] 90.4% | [16] 99.6% | [17] 84% | [18] 82.1% | [19] 95% | [20] 91.4%

Cn1cc(-c2noc(-c3cn(C)c4ncc(Br)cc34)n2)c2cc(Cl)ccc21
inactive: [1] 87.6% | [2] 67.3% | [3] 56.2% | [4] 63% | [5] 97.5% | [6] 80.3% | [7] 83.9% | [8] 78.5% | [9] 65.4% | [10] 86.8% | [11] 82.4% | [12] 62.7% | [13] 50.5% | [14] 71.8% | [15] 64.7% | [16] 31.8% | [17] 50.8% | [18] 84.8% | [19] 68.6% | [20] 67.7%

Cc1cc(SC#N)ncn1
inactive: [1] 102% | [2] 108% | [3] 86.7% | [4] 103% | [5] 103% | [6] 107% | [7] 100% | [8] 93.5% | [9] 93.7% | [10] 114% | [11] 66.9% | [12] 101% | [13] 94.9% | [14] 96.2% | [15] 101% | [16] 98.4% | [17] 98.9% | [18] 102% | [19] 88% | [20] 109%

CCN(CC)CCCNCc1cc(-c2ccccc2)nc2ccccc12
active: [9] 9.8% | [20] 8.2%
inactive: [1] 15.3% | [2] 55.1% | [3] 73.6% | [4] 82.5% | [5] 21.5% | [6] 75% | [7] 69.6% | [8] 95.6% | [10] 92.7% | [11] 109% | [12] 93.7% | [13] 48% | [14] 23.7% | [15] 46.8% | [16] 101% | [17] 100% | [18] 75.2% | [19] 11.8%

C#C[C@]1(O)CC[C@H]2[C@@H]3CC=C4c5nc(N)sc5CC[C@]4(C)[C@H]3CC[C@@]21C
active: [3] -5.36%
inactive: [1] 42.4% | [2] 41.6% | [4] 71.6% | [5] 38.1% | [6] 47.5% | [7] 60.4% | [8] 30.3% | [9] 55.4% | [10] 57.1% | [11] 58.8% | [12] 53.7% | [13] 82.2% | [14] 90.4% | [15] 80.4% | [16] 79.6% | [17] 54.9% | [18] 36.4% | [19] 77.7% | [20] 36.9%
